These results are taken from PubChem BioAssay.

The source made the active and inactive calls.

Test [1] is described as follows: small molecules captured by biotinylated probe aFSTL3 – biochemical, small-molecule microarray, fluorescence 635/667, stem cell growth factor project, primary screen (AID 1064).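 Also: measures binding of the biotinylated anti-FSTL3 antibody to printed compounds.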 To be noted: higher = more signal.
A short description of test [2]: binders from COS7 lysate, DM2A8 probe, primary screen, torsin A project, cell lysate, small-molecule microarray, fluorescence 635/667 (AID 1065). To be noted: higher = more signal, COS7 lysate expressing mutant human TOR1A.
A short description of test [3]: small molecules captured by biotinylated probe aFGF2 – biochemical, small-molecule microarray, fluorescence 635/667, stem cell growth factor project, primary screen (AID 1067).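 Also: measures binding of biotinylated aFGF2 protein to printed compounds on slides; z-score merges feature fluorescence and signal-to-noise across triplicate slides.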 The conditions noted are these: higher = more signal.
Test [4] in a line: small molecules captured by biotinylated probe aFGF10 – biochemical, small-molecule microarray, fluorescence 635/667, stem cell growth factor project, primary screen (AID 1071).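 Also: score merges 667 nm spot intensity and signal to noise from triplicate slides.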 The conditions noted are these: higher = more signal.
In test [5] the target is Neurogenic locus notch homolog protein 2 (Homo sapiens) (UniProt Q04721). Put plainly: small molecules binding Notch2 protein – biochemical, small-molecule microarray, 635 nm fluorescence, stem cell growth factors, primary screen (AID 1073). The conditions noted are these: higher = more signal.
Test [6] concerns the target Pro-neuregulin-1, membrane-bound isoform (Homo sapiens) (UniProt Q02297). In words: small molecules binding neuregulin-1 protein – biochemical, small-molecule microarray, fluorescence 635/667, psychiatric disease protein project, primary screen (AID 1075).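 Also: score combines 667 nm spot fluorescence with signal to noise.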 The conditions noted are these: NRG1 binding, 635 nm fluorescence, higher = more signal.
Test [7] has as its system Neuregulin-1 EGF-like domain. In words: small molecules binding NRG1 EGF domain – biochemical, small-molecule microarray, 635 nm fluorescence, primary screen (AID 1081).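 Also: binding of the protein to compounds printed on small-molecule microarray slides.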 The conditions noted are these: higher = more signal.
Test [8] in a line: FRG1 expression reporter modulators in myotubes – cell-based, C2C12 myotubes, firefly/Renilla luciferase, luminescence, FRG1 inhibition for FSHD, primary screen (AID 1084). The conditions noted are these: FRG1 promoter luciferase, higher = more signal, called active from +8 up or from −8 down.
A short description of test [9]: small molecules captured by biotinylated probe aFST – biochemical, small-molecule microarray, fluorescence 635/667, stem cell growth factor project, primary screen (AID 1086).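 Also: score merges 667 nm fluorescence with signal-to-noise of each printed compound spot.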 The conditions noted are these: higher = more signal.
Test [10] can be described thus: binders of probe aHhip on microarray, primary screen, stem cell growth factor project, biochemical, small-molecule microarray, fluorescence 635/667 (AID 1087).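 Also: score merges spot fluorescence at 667nm with spot signal to noise ratio.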 To be noted: higher = more signal.

Neurogenic locus notch homolog protein 2 (Homo sapiens), sequence (Q04721 whole entry, looked up, canonical isoform): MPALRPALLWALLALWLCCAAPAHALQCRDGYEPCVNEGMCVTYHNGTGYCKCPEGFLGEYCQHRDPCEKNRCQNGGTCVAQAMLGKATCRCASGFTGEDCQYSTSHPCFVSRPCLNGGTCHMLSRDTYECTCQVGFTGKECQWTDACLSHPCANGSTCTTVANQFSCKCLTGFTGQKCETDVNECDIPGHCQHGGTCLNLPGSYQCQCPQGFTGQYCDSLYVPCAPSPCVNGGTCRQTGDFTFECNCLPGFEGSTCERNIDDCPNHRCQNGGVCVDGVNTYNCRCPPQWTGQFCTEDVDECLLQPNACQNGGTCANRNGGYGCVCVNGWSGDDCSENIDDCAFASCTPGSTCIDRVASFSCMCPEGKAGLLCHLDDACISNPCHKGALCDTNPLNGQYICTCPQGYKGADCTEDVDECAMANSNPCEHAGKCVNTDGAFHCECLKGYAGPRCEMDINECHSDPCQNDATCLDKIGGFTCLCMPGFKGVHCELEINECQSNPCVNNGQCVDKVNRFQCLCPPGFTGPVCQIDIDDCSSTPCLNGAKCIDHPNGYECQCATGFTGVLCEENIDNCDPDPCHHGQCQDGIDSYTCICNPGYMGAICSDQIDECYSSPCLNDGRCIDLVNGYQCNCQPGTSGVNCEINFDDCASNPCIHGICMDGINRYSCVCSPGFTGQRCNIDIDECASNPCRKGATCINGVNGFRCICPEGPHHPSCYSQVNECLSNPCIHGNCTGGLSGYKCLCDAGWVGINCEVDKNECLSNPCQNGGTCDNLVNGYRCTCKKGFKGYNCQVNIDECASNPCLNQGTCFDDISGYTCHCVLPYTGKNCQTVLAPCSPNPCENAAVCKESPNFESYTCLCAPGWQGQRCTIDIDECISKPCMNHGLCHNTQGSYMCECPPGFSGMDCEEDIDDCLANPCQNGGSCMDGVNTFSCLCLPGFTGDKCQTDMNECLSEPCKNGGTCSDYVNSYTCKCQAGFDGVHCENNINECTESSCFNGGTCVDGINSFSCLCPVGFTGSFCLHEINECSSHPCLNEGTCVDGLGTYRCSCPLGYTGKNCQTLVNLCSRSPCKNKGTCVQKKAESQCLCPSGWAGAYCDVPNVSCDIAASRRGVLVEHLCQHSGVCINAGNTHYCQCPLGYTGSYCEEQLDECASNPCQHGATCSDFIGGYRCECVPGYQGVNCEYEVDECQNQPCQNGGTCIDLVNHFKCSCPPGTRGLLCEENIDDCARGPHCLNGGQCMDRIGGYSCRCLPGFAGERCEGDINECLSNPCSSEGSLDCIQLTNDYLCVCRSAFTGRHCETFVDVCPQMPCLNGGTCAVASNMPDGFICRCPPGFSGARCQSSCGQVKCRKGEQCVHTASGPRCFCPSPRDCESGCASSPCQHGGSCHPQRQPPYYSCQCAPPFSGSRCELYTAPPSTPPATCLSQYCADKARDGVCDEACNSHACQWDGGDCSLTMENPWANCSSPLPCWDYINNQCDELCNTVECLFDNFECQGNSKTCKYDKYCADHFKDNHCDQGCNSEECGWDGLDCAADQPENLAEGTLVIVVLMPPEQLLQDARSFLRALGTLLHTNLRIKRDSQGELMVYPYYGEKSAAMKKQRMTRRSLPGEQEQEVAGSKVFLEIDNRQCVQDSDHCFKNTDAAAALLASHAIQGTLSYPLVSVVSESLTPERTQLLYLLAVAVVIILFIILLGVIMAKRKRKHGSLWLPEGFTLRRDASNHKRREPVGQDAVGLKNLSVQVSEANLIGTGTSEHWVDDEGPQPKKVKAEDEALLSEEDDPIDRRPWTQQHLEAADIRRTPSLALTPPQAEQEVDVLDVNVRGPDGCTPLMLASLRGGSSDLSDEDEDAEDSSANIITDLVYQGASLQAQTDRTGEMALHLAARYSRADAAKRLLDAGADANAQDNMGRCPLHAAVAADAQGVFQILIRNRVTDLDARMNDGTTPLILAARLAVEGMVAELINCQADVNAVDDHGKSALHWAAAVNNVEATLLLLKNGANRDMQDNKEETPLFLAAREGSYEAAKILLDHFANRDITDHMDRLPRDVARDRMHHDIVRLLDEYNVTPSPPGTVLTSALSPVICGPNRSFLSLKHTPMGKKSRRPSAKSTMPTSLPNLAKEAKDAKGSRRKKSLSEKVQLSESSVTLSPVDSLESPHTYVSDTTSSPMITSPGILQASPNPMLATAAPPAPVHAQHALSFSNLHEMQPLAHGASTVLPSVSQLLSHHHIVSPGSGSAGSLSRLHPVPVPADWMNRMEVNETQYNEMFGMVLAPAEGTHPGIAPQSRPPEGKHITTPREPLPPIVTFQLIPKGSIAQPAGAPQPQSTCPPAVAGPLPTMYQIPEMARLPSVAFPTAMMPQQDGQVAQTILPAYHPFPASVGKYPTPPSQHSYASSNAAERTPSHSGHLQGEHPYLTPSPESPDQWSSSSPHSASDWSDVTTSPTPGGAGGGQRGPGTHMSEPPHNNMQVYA
Pro-neuregulin-1, membrane-bound isoform (Homo sapiens), sequence (Q02297 whole entry, looked up, the tested form may be a part, canonical isoform): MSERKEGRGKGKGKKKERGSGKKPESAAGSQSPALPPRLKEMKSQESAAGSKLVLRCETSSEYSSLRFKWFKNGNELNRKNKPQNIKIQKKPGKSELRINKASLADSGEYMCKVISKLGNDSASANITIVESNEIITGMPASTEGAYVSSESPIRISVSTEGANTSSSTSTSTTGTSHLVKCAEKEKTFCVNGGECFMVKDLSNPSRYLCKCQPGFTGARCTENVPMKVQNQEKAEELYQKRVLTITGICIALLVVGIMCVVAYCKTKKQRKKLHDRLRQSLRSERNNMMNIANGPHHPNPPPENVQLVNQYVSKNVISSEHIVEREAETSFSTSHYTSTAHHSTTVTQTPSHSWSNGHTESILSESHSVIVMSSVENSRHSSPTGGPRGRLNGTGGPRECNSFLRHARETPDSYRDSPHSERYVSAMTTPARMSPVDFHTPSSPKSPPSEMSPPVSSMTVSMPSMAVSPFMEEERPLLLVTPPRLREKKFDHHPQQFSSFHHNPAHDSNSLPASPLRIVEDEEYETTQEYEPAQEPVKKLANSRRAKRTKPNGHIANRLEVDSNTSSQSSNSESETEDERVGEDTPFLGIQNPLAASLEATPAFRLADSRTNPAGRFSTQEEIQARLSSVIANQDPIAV

On to `COC(=O)c1c(CC[C@@H](CO)NC(=O)N[C@H](Cn2cc(-c3ccccc3C)nn2)C(C)C)oc(C(C)=O)c1C(=O)OC`, for which the composite z-score was -0.157 in test [1]; -1.08 in test [2]; -0.129 in test [3]; 0.415 in [4]; -1.18 in test [5]; 0.638 in [6]. Besides, the composite z-score is 0.309 in [7], -0.205 in [9] and 0.145 in [10]. Moreover, the z-score in test [8] was 0.87 (inactive).

Regarding `[N-]=[N+]=NCc1ccccc1C[C@@]1(C(N)=O)N=C(c2ccc(OCCCO)cc2)O[C@@H]1c1ccccc1CN=[N+]=[N-]`, the composite z-score was 0.517 in [1]; -0.186 in test [2]; -0.0469 in test [3]; 0.972 in test [4]; 1.53 in [5]; 1.01 in test [6]. The figures for the composite z-score in [7], in test [9] and in [10] were 1.19, 0.544 and -0.0645, respectively. Further, in test [8], the z-score is 1.56 (inactive).

Consider `COC(=O)[C@@]1(Cc2ccc(OC)cc2)[C@H]2c3cc(C(=O)N4CCCC4)n(CCc4cc5ccccc5[nH]4)c3C[C@H]2CN1C(=O)c1ccccc1`, for which the composite z-score is 0.649 in [1]; 0.115 in test [2]; 0.194 in [3]; 0.614 in test [4]; 1.36 in test [5]; 1.9 in test [6]. The composite z-score in test [7] was 1.1; in [9] it was 1.71; in test [10] it was 0.363. In test [8], the z-score is 0.562 (inactive).

Regarding `COC(=O)C1(Cc2ccccc2)C=C2C(=C(c3ccccc3)C(=O)C2C)CN1` (stereo not given), the composite z-score was determined as 2.22 in test [1]; 0.0069 in [2]; 0.731 in test [3]; 1.21 in test [4]; 1.19 in test [5]; 1.45 in [6]. The composite z-score stood at 1.01 in test [7], 1.87 in test [9] and 2.63 in test [10]. Further, the z-score in test [8] is 0.943 (inactive).

`COC(=O)[C@@]1(Cc2ccc(OC)cc2)[C@H]2c3cc(C(=O)N(C)C)n(Cc4ccccc4)c3C[C@H]2CN1C(=O)c1ccccc1`: the composite z-score is 0.342 in [1]; 0.0293 in [2]; -0.0066 in test [3]; 0.0679 in test [4]; 0.571 in test [5]; 1.11 in test [6]. Moreover, the composite z-score in test [7] is 0.828; in test [9] it was 1.06; in test [10] it was -0.0597. Further, the z-score in [8] is -1.53 (inactive).

`CC(C)NC(=O)[C@@]1(C)c2ccccc2C(=O)N(C(C)C)[C@H]1c1ccc(CO)cc1`: the composite z-score in [1] was -0.0225; in [2], -0.953; in test [3], -0.153; in [4] it was -0.564; in [5] it was -0.792; in test [6], 0.493. The composite z-score in [7] is -0.643; in test [9], -0.242; in [10] it was -0.252. In test [8], the z-score is -0.639 (inactive).

`COc1ccccc1CN1C(=O)c2ccccc2[C@@H](C(=O)NC(C)C)[C@@H]1c1ccc(CO)cc1`: the composite z-score in test [1] is -0.0001; in test [2] it was -0.487; in [3] it was 0.0451; in test [4], 0.761; in [5], 1.53; in test [6] it was 1.13. The composite z-score in [7] was determined as 1.31; in test [9], 0.676; in [10], 0.281. Besides, the z-score in test [8] was -1.41 (inactive).

Turning to `CC(C)CN1C(=O)[C@@]2(c3ccc([N+](=O)[O-])cc3)CC(=O)N(CC34CC5CC(CC(C5)C3)C4)[C@@H]2c2ccc(CO)cc21`, the composite z-score in test [1] is 0.311; in test [2] it was -1.76; in test [3], -0.186; in [4] it was -0.34; in test [5], -0.602; in [6], 0.251. Further, the composite z-score was -0.594 in test [7], 0.0959 in test [9] and -0.0994 in test [10]. Further, the z-score in test [8] is 0.0918 (inactive).

In the case of `CC(C)C(=C=CC[C@H](O)c1ccc(OCCO)cc1)C[C@H](O)c1cc(Cl)cc(Cl)c1O`, the composite z-score was -0.321 in test [1]; 1.35 in [2]; -0.0076 in [3]; 0.85 in [4]; 0.869 in test [5]; 1.31 in test [6]. Besides, the values for the composite z-score in test [7], in test [9] and in test [10] were 1.24, 0.32 and 0.0722, respectively. In addition, the z-score in [8] is -1.66 (inactive).

As for `COc1ccc([Si](C)(C)[C@H]2[C@H](CCn3cc([C@H](O)c4ccccc4)nn3)O[C@@]3(C(=O)N(Cc4ccc(N5CCOC5=O)cc4)c4ccccc43)[C@@H]2C)cc1`, the composite z-score in test [1] is 0.365; in test [2] it was -0.437; in test [3], -0.204; in [4], -0.111; in [5], -1.11; in [6], 0.276. Further, the composite z-score was -0.426 in test [7], -0.757 in [9] and -0.236 in [10]. In addition, the z-score in test [8] was -1.58 (inactive).

`CON(C)C(=O)C=C1C[C@@H](c2cccc(Cl)c2)O[C@@H](c2cccc(Cl)c2)O1`: the composite z-score in test [1] is -0.0715; in test [2], 1.03; in test [3] it was 0.0168; in test [4], -0.0102; in test [5], -0.0986; in [6], 1. Moreover, the composite z-score is 0.524 in [7], -0.0994 in test [9] and -0.0645 in test [10]. Besides, the z-score in test [8] is -1.83 (inactive).

Take `COCCOC(=O)N1C(=O)[C@@]2(c3cc(C#Cc4ccc(OC)cc4)ccc31)[C@H](C(=O)N1CCCCCCC1)[C@H]1C(=O)O[C@H](c3ccccc3)[C@H](c3ccccc3)N1[C@@H]2c1ccc(O)cc1`: the composite z-score is 2.75 in [1]; 0.294 in test [2]; 0.125 in [3]; 0.479 in [4]; 0.565 in test [5]; 0.114 in test [6]. The composite z-score amounted to 1.13 in [7], 2.06 in test [9] and 0.615 in test [10]. The z-score in test [8] is 1.09 (inactive).

With `CC(=O)n1cc(C(O)C2C=CC3C(=O)N(Cc4ccccc4)C(=O)C3N2n2cnnc2)c2ccccc21` (stereo not given), the composite z-score was -0.317 in [1]; 0.47 in test [2]; -0.0218 in test [3]; -0.0821 in [4]; 0.145 in test [5]; -0.0307 in [6]. The composite z-score in test [7] was 0.351; in [9], 0.426; in test [10], -0.268. Also, in test [8], the z-score is 0.186 (inactive).

In the case of `COC(=O)C1(Cc2ccccc2)C=C2C(=C(C(C)C)C(=O)C2C)CN1` (stereo not given), the composite z-score is 1.63 in test [1]; 1.26 in [2]; 0.0992 in [3]; -0.66 in test [4]; -0.0793 in test [5]; 1.25 in test [6]. Further, the figures for the composite z-score in test [7], in test [9] and in [10] were 0.853, 1.24 and 0.773, respectively. For the same compound, in test [8], the z-score is 3.19 (inactive).

For the compound `O=C(O)[C@]1(Cc2ccccc2)N=C(c2ccc(OCCCO)cc2)O[C@@H]1c1ccccc1`, the composite z-score is 0.428 in test [1]; -1.31 in test [2]; -0.135 in [3]; -0.321 in [4]; 0.0148 in [5]; 1.45 in test [6]. The figures for the composite z-score in test [7], in test [9] and in [10] were 0.847, 0.378 and -0.164, respectively. Besides, the z-score in test [8] was -0.737 (inactive).

Consider `CN1C(=O)C2C=CC(C(O)C3CCCCC3)N(N3CCCCC3)C2C1=O` (stereo not given), for which the composite z-score was -0.0863 in test [1]; 1.54 in [2]; 0.156 in test [3]; 0.644 in test [4]; 1.52 in test [5]; 1.51 in test [6]. The composite z-score stood at 1.23 in [7], 1.01 in test [9] and 0.398 in [10]. Further, the z-score in [8] was 0.573 (inactive).
